This is part of a sample that, as a whole, favours compounds with a hit. Of some 83,000 tested, about 20% had one in any assay.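 In brief: 96-well plates, 48 h treatment, single concentration, percent growth endpoint.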 Values without a mark were called inactive. The source made the active and inactive calls. The calls were made as follows: active = growth percent below 10; inactive = the rest.
What was measured:
Experiment in all cases: NCI-60 one-dose screen, 48 h (100 = growth as untreated, 0 = no growth, -100 = all killed)
Details in all cases: 10 µM unless noted
SR leukemia = tested on: SR leukemia
RPMI-8226 leukemia = tested on: RPMI-8226 leukemia
OVCAR-8 ovarian = tested on: OVCAR-8 ovarian
OVCAR-5 ovarian = tested on: OVCAR-5 ovarian
OVCAR-4 ovarian = tested on: OVCAR-4 ovarian
SK-OV-3 ovarian = tested on: SK-OV-3 ovarian
IGROV1 ovarian = tested on: IGROV1 ovarian
OVCAR-3 ovarian = tested on: OVCAR-3 ovarian
HS 578T breast = tested on: HS 578T breast
NCI/ADR-RES ovarian = tested on: NCI/ADR-RES ovarian

Row | Compound | growth (SR leukemia) | growth (RPMI-8226 leukemia) | growth (OVCAR-8 ovarian) | growth (OVCAR-5 ovarian) | growth (OVCAR-4 ovarian) | growth (SK-OV-3 ovarian) | growth (IGROV1 ovarian) | growth (OVCAR-3 ovarian) | growth (HS 578T breast) | growth (NCI/ADR-RES ovarian)
1 | CCCC[N+](C)(N)CCCC | 92.1% | 94.3% | 99.2% | 103% | 108% | 102% | 119% | 113% | 115% | 119%
2 | NNC(=O)CNc1ccc2ccccc2c1 | 55% | 113% | 108% | 195% | 108% | 106% | -27.9% (active) | 114% | 93.3% | 113%
3 | COc1ccc(C2=C/C(=C\c3ccc(Cl)cc3)C(=O)NN2C(=S)NN)cc1 | 93% | 86.5% | 94.2% | 112% | 90% | 89.5% | 107% | 111% | 96.6% | 94.5%
4 | COC(=O)c1ccc2[nH]c(O)c(C(=Nc3ccc(N(C)C(=O)CN4CCN(C)CC4)cc3)c3ccc(OC)cc3)c2c1 | -14.8% (active) | 7.14% (active) | 25.6% | 38.4% | 38.7% | 2.38% (active) | 6.44% (active) | 30.4% | 11.9% | 101%
5 | CCCNC(=O)Oc1ccc(/C(=C(/C)Cc2ccc(OC)cc2)c2ccc(OCCN3CCCCC3)cc2)cc1 | 3.39% (active) | 77.5% | 91.1% | 94.9% | 87.3% | 90.2% | 98.4% | 88.6% | 71.7% | 84.4%
6 | CCOc1nc(-c2ccccc2)cc2c(O)c(C(=O)N/N=C/c3ccccc3O)[nH]c(=O)c12 | 28.2% | 99.3% | 65.4% | 89.7% | 93% | 102% | 50.1% | 76.7% | 66.1% | 5.38% (active)
7 | N#Cc1c2cccnc2c2nnc3cc(Cl)c(Cl)cc3n12 | 5.53% (active) | 35.3% | -19.5% (active) | 89.3% | -4.97% (active) | 90% | 10.6% | -9.66% (active) | -56.8% (active) | -5.61% (active)
8 | O=C1/C(=N\c2cc(=O)[nH]n2S(=O)(=O)c2ccccc2)Nc2ccccc21 | 89.7% | 95.2% | 102% | 105% | 98.4% | 105% | 100% | 104% | 91% | 101%
9 | Cc1nnc(/N=C2\NC(=O)/C(=C/C=C/c3ccccc3)S2)s1 | 34.8% | 44.8% | 49.5% | 88.3% | 48.5% | 58.3% | 51.8% | 38.5% | 71.7% | 44.8%
10 | CCOC(=O)NNc1[nH]c(-c2ccc(OC)cc2)cc1C#N | -2.04% (active) | 91.2% | 99.5% | 87.7% | 153% | 111% | 57.5% | 107% | 96.3% | 88.9%
11 | N=C(N)c1ccc(-c2ccc(-c3ccc(F)cc3)s2)cc1 | -24.2% (active) | -55.5% (active) | -28.4% (active) | -87.4% (active) | -70.8% (active) | -80% (active) | -69.8% (active) | -92.4% (active) | -59.4% (active) | -77.1% (active)
12 | BrCCCOc1ccc(Oc2ccc(OCCCBr)cc2)cc1 | 93.8% | 98% | 94.6% | 122% | 99% | 123% | 97.7% | 123% | 92.8% | 110%

— PubChem BioAssay (NCI)
